Test systems include SK-MEL-2 melanoma; EKVX NSCLC; SN12C renal; UO-31 renal; TK-10 renal; ACHN renal; CAKI-1 renal; A498 renal; CCRF-CEM leukemia; MOLT-4 leukemia; SR leukemia; RPMI-8226 leukemia; OVCAR-8 ovarian; OVCAR-5 ovarian; OVCAR-4 ovarian; SK-OV-3 ovarian; IGROV1 ovarian; OVCAR-3 ovarian; HS 578T breast; NCI/ADR-RES ovarian.
Common to all, as to assay: NCI-60 one-dose screen, 48 h (100 = growth as untreated, 0 = no growth, -100 = all killed)
Common to all, as to details: 10 µM unless noted

Molecules are shown by their SMILES. This is part of a sample that, as a whole, favours compounds with a hit. Of some 83,000 tested, about 20% had one in any assay.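 Single-concentration screen, 48 h exposure, 96-well plates. Endpoint: percent growth. Below 10 = active.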 Unmarked numbers belong to inactive results. Calls of active or inactive are those of the source.

This is an account of results in PubChem BioAssay (NCI).

Consider `OC1CSSC1Cn1cnc2c(Nc3ccc(F)c(Cl)c3)ncnc21` (stereo not given), for which the growth was 93.3% in the test on SK-MEL-2 melanoma; 58.5% with EKVX NSCLC; 98.9% in the test with SN12C renal; 44% with UO-31 renal; 96.1% with TK-10 renal; 98.1% with ACHN renal. Moreover, the growth in the test with CAKI-1 renal is 105%; in the test on A498 renal, 103%; in the test with CCRF-CEM leukemia, 29.6%; in the test with MOLT-4 leukemia it was -27.1% (active); with SR leukemia, 3.55% (active); in the test with RPMI-8226 leukemia, 55.7%. Also, the growth was 96.5% with OVCAR-8 ovarian; 115% in the test with OVCAR-5 ovarian; 91.4% in the test on OVCAR-4 ovarian; 107% with SK-OV-3 ovarian; 93.2% with IGROV1 ovarian; 68.5% with OVCAR-3 ovarian. Moreover, the growth with HS 578T breast is 103%; in the test on NCI/ADR-RES ovarian, 93.3%.

As to `C=CCOC(=O)C1=C(C)N(CC)C(=O)N(CC)C1c1c(Cl)n(C)c2ccccc12` (stereo not given), the growth was 95.6% in the test on SK-MEL-2 melanoma; 75.5% with EKVX NSCLC; 89% in the test on SN12C renal; 64.6% in the test on UO-31 renal; 94.1% in the test with TK-10 renal; 56.9% in the test with ACHN renal. For the same compound, the growth was 32.8% with CAKI-1 renal; 82.5% with A498 renal; -9.42% (active) with CCRF-CEM leukemia; 89.3% in the test with MOLT-4 leukemia; 90.5% with SR leukemia; 59.7% in the test with RPMI-8226 leukemia. For the same compound, the growth was 88% in the test on OVCAR-8 ovarian; 89.1% with OVCAR-5 ovarian; 88.5% with OVCAR-4 ovarian; 103% in the test on SK-OV-3 ovarian; 90.9% in the test with IGROV1 ovarian; 90% in the test with OVCAR-3 ovarian. Besides, the growth in the test on HS 578T breast is 89.2%; in the test with NCI/ADR-RES ovarian, 84.2%.

For `Cc1cccc(C)c1NC(=O)Nc1ccccc1`, the growth was 29% in the test with SK-MEL-2 melanoma; 121% in the test on EKVX NSCLC; 88.6% in the test with SN12C renal; 80.7% with UO-31 renal; 96.7% in the test with TK-10 renal; 4.67% (active) in the test on ACHN renal. Moreover, the growth in the test with CAKI-1 renal was 54.3%; in the test on A498 renal, 109%; in the test on CCRF-CEM leukemia it was 83.1%; in the test with MOLT-4 leukemia, 81.7%; in the test on SR leukemia it was 68.6%; with RPMI-8226 leukemia it was 96.1%. The growth in the test with OVCAR-8 ovarian was 85.1%; with OVCAR-5 ovarian it was 72.2%; in the test with OVCAR-4 ovarian, 76.6%; with SK-OV-3 ovarian, 102%; with IGROV1 ovarian, 71%; with OVCAR-3 ovarian it was 115%. The growth is 128% in the test on HS 578T breast and 97.1% with NCI/ADR-RES ovarian.

On to `CN1CCN(Cc2ccc(NC(=O)c3cncc(C#Cc4cnc(N)c5ccc(C#N)cc45)c3)cc2C(F)(F)F)CC1`, for which the growth is -62% (active) with SK-MEL-2 melanoma; 43.4% in the test with EKVX NSCLC; -81.1% (active) in the test with SN12C renal; -78.4% (active) in the test with UO-31 renal; -2.47% (active) in the test with TK-10 renal; -92.5% (active) in the test with ACHN renal. The growth in the test with CAKI-1 renal was -51.5% (active); in the test with A498 renal, -29.8% (active); in the test on CCRF-CEM leukemia it was 3.96% (active); in the test on MOLT-4 leukemia, 2.26% (active); with SR leukemia, 20%; in the test on RPMI-8226 leukemia it was -25.3% (active). Further, the growth in the test with OVCAR-8 ovarian is -68.4% (active); with OVCAR-5 ovarian, -79.6% (active); with OVCAR-4 ovarian it was -56.8% (active); in the test with SK-OV-3 ovarian, -4.83% (active); with IGROV1 ovarian, -64.1% (active); in the test with OVCAR-3 ovarian, 3.19% (active). Further, the growth was -32.1% (active) in the test with HS 578T breast and -13.6% (active) in the test on NCI/ADR-RES ovarian.

Turning to `C[C@@H]1N=C(c2ccc(Cl)cc2Cl)Nc2nc3ccccn3c2C1=O`, the growth in the test on SK-MEL-2 melanoma is 38.2%; in the test with EKVX NSCLC, 82.5%; in the test with SN12C renal, 75.8%; in the test with UO-31 renal, 52.4%; in the test with TK-10 renal, 74.5%; in the test on ACHN renal, 60.2%. The growth in the test with CAKI-1 renal was 47.2%; in the test on A498 renal, 60.7%; with CCRF-CEM leukemia it was 56.6%; in the test with MOLT-4 leukemia, 50.4%; in the test with SR leukemia it was 33%; with RPMI-8226 leukemia it was 75.2%. Also, the growth with OVCAR-8 ovarian is 68.1%; in the test on OVCAR-5 ovarian, 91.2%; in the test with OVCAR-4 ovarian it was 89.5%; in the test on SK-OV-3 ovarian, 50.1%; in the test on IGROV1 ovarian, 41.9%; with OVCAR-3 ovarian, 2.44% (active). For the same compound, the growth in the test with HS 578T breast is 52%; in the test on NCI/ADR-RES ovarian it was 44.5%.

With `CCn1c2ccccc2c2cc(C(O)c3cccc4ncccc34)ccc21` (stereo not given), the growth with SK-MEL-2 melanoma is 51.5%; in the test on EKVX NSCLC, 59.3%; in the test on SN12C renal it was 27.6%; with UO-31 renal, 11.9%; with TK-10 renal it was 54.7%; in the test on ACHN renal it was 27.9%. Also, the growth is 43% in the test with CAKI-1 renal; 8.73% (active) in the test on A498 renal; 8.21% (active) in the test with CCRF-CEM leukemia; 13.5% in the test with MOLT-4 leukemia; 15.5% in the test with SR leukemia; -2.06% (active) with RPMI-8226 leukemia. The growth was 20.8% in the test with OVCAR-8 ovarian; 48.7% in the test with OVCAR-5 ovarian; 45.4% in the test with OVCAR-4 ovarian; 69.1% in the test on SK-OV-3 ovarian; 19.1% in the test with IGROV1 ovarian; 1.86% (active) in the test with OVCAR-3 ovarian. Besides, the growth was 21.3% with HS 578T breast and -53.2% (active) in the test on NCI/ADR-RES ovarian.

Consider `Cc1cc2c(c(C)n1)CN(C(=O)Nc1nc(-c3cncs3)ccc1N)C2`, for which the growth in the test on SK-MEL-2 melanoma was 81%; in the test on EKVX NSCLC, 97.3%; in the test on SN12C renal, 105%; with UO-31 renal it was 92%; in the test with TK-10 renal, 62.7%; in the test with ACHN renal, 106%. Besides, the growth in the test on CAKI-1 renal is 76.8%; in the test with A498 renal it was 96%; in the test on CCRF-CEM leukemia, 107%; in the test on MOLT-4 leukemia, 107%; in the test with SR leukemia, 95.3%; with RPMI-8226 leukemia, 93.7%. Also, the growth in the test on OVCAR-8 ovarian was 92.3%; in the test on OVCAR-5 ovarian it was 103%; with OVCAR-4 ovarian, 96.7%; with SK-OV-3 ovarian, 89%; with IGROV1 ovarian, 92.6%; in the test with OVCAR-3 ovarian, 103%. The figures for the growth with HS 578T breast and with NCI/ADR-RES ovarian were 104% and 96.5%, respectively.

As to `COC(=O)c1c(C)nc(C)c2c1C(=O)C(Br)=C(NCCN1CCOCC1)C2=O`, the growth was 99.4% in the test on SK-MEL-2 melanoma; 100% in the test on EKVX NSCLC; 89.5% in the test with SN12C renal; 86.5% with UO-31 renal; 108% with TK-10 renal; 97.9% in the test with ACHN renal. In addition, the growth in the test on CAKI-1 renal is 91.4%; in the test on A498 renal it was 92.4%; with CCRF-CEM leukemia, 97.3%; in the test with MOLT-4 leukemia, 99.3%; in the test on SR leukemia, 107%; with RPMI-8226 leukemia it was 93.7%. For the same compound, the growth in the test with OVCAR-8 ovarian is 81.9%; in the test with OVCAR-5 ovarian, 118%; in the test with OVCAR-4 ovarian, 73.8%; in the test on SK-OV-3 ovarian, 138%; in the test on IGROV1 ovarian it was 96.2%; in the test on OVCAR-3 ovarian it was 13.2%. For the same compound, the growth is 110% in the test with HS 578T breast and 103% with NCI/ADR-RES ovarian.
